Test results published in PubChem BioAssay.
Active and inactive are the calls of the source.

Key:
[1] = optical density shifts of acrAB sulA E. coli – strain DRC41, OD650, 48 h, E. coli filamentation inducer project, primary screen (AID 1152); details: higher = more signal, called active from +8 up or from −8 down;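 also: E. coli MC1000 strain DRC41 lacking acrAB efflux pump and sulA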
[2] = probe aLefty1 binding on compound microarray – biochemical, small-molecule microarray, 635/667 nm fluorescence, primary screen (AID 1153); details: higher = more signal;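 also: score merges spot fluorescence with signal-to-noise ratio from the scanned slide images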
[3] = plasmodial surface anion channel blockers, osmotic lysis – cell-based, P. falciparum Indochina, OD700, 1 h, primary screen (AID 1154); details: P. falciparum Indochina infected RBC osmotic lysis, higher = more signal, called active from +8 up or from −8 down
[4] = plasmodial surface anion channel blockers, osmotic lysis – cell-based, P. falciparum Indochina, OD700, 2 h, primary screen (AID 1155);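 also: lysis reports solute entry through the parasite surface anion channel PSAC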; details: P. falciparum Indochina infected erythrocytes, higher = more signal, called active from +8 up or from −8 down
[5] = changes in parasitized red cell lysis, either direction – P. falciparum Indochina, OD700, 3 h, PSAC antagonist project, primary screen (AID 1156); details: P. falciparum-infected erythrocytes, osmotic lysis, higher = more signal, called active from +8 up or from −8 down
[6] = plasmodial surface anion channel blockers, osmotic lysis – cell-based, P. falciparum Indochina, OD700, 18 h, primary screen (AID 1157); details: P. falciparum Indochina infected erythrocytes, osmotic lysis OD700, 18 h; higher = more signal, called active from +8 up or from −8 down
[7] = S6 kinase pathway phospho-S6 level changes – cell-based, A549, cytoblot, luminescence, serum-stimulated, primary screen (AID 1158); details: 5 h, higher = more signal;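 also: serum-stimulated A549 lung adenocarcinoma cells; signal is phosphorylated S6 detected by cytoblot immunostaining with HRP secondary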
[8] = target: NADPH oxidase 2 (Homo sapiens) (UniProt P04839); assay: compounds shifting NOX2 Amplex Red fluorescence – cell-based, HEK293-NOX2, PMA-stimulated, NOX inhibitor project, primary screen (AID 1159); details: 45 min, higher = more signal, called active from +8 up or from −8 down; also: test concentration not given here
[9] = target: NADPH oxidase 4 (Homo sapiens) (UniProt Q9NPH5); assay: compounds shifting NOX4 Amplex Red fluorescence – cell-based, HEK293-NOX4, tetracycline-induced, NOX inhibitor project, primary screen (AID 1160); details: HEK293-NOX4, Amplex Red H2O2 fluorescence, 45 min; higher = more signal, called active from +8 up or from −8 down
[10] = target: NADPH oxidase 5 (Homo sapiens) (UniProt Q96PH1); assay: compounds shifting NOX5 Amplex Red fluorescence – cell-based, HEK293-NOX5, NOX inhibitor project, primary screen (AID 1161); details: HEK293-NOX5, ionomycin, 45 min, higher = more signal
[11] = compound effects on lung adenocarcinoma cell viability – A549, calcein-AM fluorescence, 48 h, basal, profiling panel (AID 1162); details: higher = more signal; also: test concentration not given here
[12] = compound effects on differentiated 3T3-L1 adipocyte viability – cell-based, 3T3-L1 adipocytes, calcein-AM fluorescence, 48 h, basal, profiling panel (AID 1163); details: 3T3-L1 adipocytes viability, higher = more signal; also: test concentration not given here
[13] = compound effects on hepatocellular carcinoma cell viability – HepG2, calcein-AM fluorescence, 48 h, basal, profiling panel (AID 1164); details: higher = more signal; also: test concentration not given here
[14] = compound effects on multiple myeloma cell viability – MM1S, calcein-AM fluorescence, 48 h, basal, profiling panel (AID 1165); details: higher = more signal;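 also: viability of MM1S multiple myeloma cells under basal unstimulated conditions; test concentration not given here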
[15] = calcein-AM signal in unstimulated myeloma cells – cell-based, calcein-AM fluorescence, 48 h, PK04 Diversity Set, profiling panel (AID 1166); details: RPMI8226 myeloma viability, higher = more signal;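 also: cells grown under basal conditions without added stimulus; test concentration not given here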
[16] = JC-1 mitochondrial signal, unstimulated HepG2 cells – cell-based, JC-1 fluorescence, 24 h, 100 nL compound, profiling panel (AID 1167); details: HepG2 mitochondrial potential, higher = more signal; also: test concentration not given here
[17] = JC-1 mitochondrial signal, unstimulated adipocytes – cell-based, JC-1 fluorescence, 3T3-L1 adipocytes, 24 h, 100 nL compound, profiling panel (AID 1168); details: JC-1 mitochondrial fluorescence, higher = more signal, called active from +8 up or from −8 down; also: test concentration not given here
[18] = JC-1 mitochondrial signal, unstimulated myeloma cells – cell-based, JC-1 fluorescence, RPMI8226, 24 h, 100 nL compound, profiling panel (AID 1169); details: JC-1 mitochondrial potential fluorescence, higher = more signal; also: test concentration not given here
[19] = JC-1 mitochondrial signal, unstimulated MM1S myeloma – cell-based, JC-1 fluorescence, 24 h, 100 nL compound, profiling panel (AID 1170); details: MM1S mitochondrial potential, higher = more signal; also: test concentration not given here
[20] = resazurin metabolic signal in A549 cells – cell-based, resazurin fluorescence, 24 h, PK04 Diversity Set, profiling panel (AID 1171); details: A549 viability, higher = more signal, called active from +8 up or from −8 down; also: test concentration not given here

NADPH oxidase 2 (Homo sapiens), sequence (P04839 whole entry, looked up): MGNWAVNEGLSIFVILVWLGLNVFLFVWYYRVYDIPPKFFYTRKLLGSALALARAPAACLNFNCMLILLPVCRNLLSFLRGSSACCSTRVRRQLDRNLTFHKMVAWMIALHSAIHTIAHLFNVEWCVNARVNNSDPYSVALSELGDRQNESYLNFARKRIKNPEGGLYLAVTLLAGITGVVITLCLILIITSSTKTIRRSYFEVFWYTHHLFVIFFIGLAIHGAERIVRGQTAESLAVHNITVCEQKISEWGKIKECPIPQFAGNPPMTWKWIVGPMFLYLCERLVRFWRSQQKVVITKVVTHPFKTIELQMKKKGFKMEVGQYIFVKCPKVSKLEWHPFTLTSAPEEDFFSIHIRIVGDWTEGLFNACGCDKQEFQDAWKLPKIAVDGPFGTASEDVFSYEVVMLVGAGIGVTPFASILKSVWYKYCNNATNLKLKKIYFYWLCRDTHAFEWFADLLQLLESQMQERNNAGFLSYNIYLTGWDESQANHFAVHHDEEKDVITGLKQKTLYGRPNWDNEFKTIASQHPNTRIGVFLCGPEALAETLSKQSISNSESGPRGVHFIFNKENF
NADPH oxidase 5 (Homo sapiens), sequence (Q96PH1 whole entry, looked up): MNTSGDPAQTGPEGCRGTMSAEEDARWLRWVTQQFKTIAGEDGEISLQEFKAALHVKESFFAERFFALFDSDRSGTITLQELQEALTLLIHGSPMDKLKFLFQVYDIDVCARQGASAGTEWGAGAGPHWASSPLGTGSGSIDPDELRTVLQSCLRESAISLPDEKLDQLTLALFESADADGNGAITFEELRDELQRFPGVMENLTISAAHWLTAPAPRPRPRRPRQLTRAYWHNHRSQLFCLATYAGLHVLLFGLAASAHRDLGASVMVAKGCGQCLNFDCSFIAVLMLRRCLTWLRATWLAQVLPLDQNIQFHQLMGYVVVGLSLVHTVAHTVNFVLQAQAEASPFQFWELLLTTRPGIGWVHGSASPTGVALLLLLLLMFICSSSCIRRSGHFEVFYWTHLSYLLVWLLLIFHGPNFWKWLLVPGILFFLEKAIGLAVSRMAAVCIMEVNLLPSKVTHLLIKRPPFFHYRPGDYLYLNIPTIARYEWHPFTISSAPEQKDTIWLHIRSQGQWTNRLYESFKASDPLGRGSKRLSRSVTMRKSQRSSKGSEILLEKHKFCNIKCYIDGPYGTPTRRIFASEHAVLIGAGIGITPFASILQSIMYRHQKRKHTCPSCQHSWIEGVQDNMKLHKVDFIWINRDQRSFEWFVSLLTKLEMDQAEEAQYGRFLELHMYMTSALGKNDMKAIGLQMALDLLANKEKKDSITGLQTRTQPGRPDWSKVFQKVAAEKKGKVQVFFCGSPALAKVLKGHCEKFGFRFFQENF
NADPH oxidase 4 (Homo sapiens), sequence (Q9NPH5 whole entry, looked up): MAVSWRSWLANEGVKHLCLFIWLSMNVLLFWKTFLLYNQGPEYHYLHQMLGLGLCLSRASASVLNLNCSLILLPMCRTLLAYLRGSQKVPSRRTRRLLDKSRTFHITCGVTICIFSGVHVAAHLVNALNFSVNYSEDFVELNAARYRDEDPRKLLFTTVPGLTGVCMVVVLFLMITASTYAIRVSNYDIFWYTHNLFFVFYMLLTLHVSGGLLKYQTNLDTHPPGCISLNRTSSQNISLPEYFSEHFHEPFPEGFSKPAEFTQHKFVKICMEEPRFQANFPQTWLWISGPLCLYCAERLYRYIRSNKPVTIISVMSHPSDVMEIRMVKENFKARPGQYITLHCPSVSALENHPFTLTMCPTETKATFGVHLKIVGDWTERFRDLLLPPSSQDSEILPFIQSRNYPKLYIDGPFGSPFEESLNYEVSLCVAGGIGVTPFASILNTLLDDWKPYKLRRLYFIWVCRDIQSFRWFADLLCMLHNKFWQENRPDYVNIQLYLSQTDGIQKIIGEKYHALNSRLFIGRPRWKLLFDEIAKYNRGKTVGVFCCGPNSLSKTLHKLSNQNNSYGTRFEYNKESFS

Structure (SMILES)	z-score [1]	composite z-score [2]	z-score [3]	z-score [4]	z-score [5]	z-score [6]	z-score [7]	z-score [8]	z-score [9]	z-score [10]	z-score [11]	z-score [12]	z-score [13]	z-score [14]	z-score [15]	z-score [16]	z-score [17]	z-score [18]	z-score [19]	z-score [20]
CC(C)(C)OC(=O)CC[C@@]1(C(=O)N2CCOCC2)N=C(c2ccc(OCCCO)cc2)O[C@@H]1c1ccccc1N=[N+]=[N-]	1.96 (inactive)	0.394	30.9 (active)	28.1 (active)	1.09 (inactive)	7.36 (inactive)	-0.242	-3.49 (inactive)	0.71 (inactive)	-2.04	0.962	0.122	0.169	-0.49	0.338	2.09	5.5 (inactive)	-0.499	-1.03	0.716 (inactive)
[N-]=[N+]=Nc1ccccc1[C@@H]1OC(c2ccc(OCCCO)cc2)=N[C@]1(CCS(=O)(=O)c1ccccc1)C(=O)N1CCCCC1	-0.112 (inactive)	1.12	30.2 (active)	25 (active)	1.7 (inactive)	3.94 (inactive)	-0.174	-1.33 (inactive)	1.85 (inactive)	1.52	-0.564	-0.56	-0.0675	-0.92	-0.739	-0.827	0.0238 (inactive)	-0.881	-0.923	-0.127 (inactive)
CC1(C)C(=O)C(c2ccccc2)=C2CN3C(=O)N(CCc4ccccc4)C(=O)C3(Cc3ccccc3)C=C21 (stereo not given)	-1.23 (inactive)	0.647	2.06 (inactive)	0.541 (inactive)	0.483 (inactive)	0.861 (inactive)	-0.196	-0.147 (inactive)	0.405 (inactive)	-1.62	-0.739	-0.295	0.54	-0.0119	0.0826	0.000299	-0.385 (inactive)	-0.871	-1.52	0.199 (inactive)
CCOC(=O)C[C@H]1[C@H](OC(=O)c2cc3ccccc3oc2=O)[C@@H](NC(=O)c2ccc3ccccc3c2)c2cc(OCCCO)ccc2N1C(=O)c1ccccc1	0.734 (inactive)	0.201	1.22 (inactive)	-1.04 (inactive)	0.519 (inactive)	-2.59 (inactive)	1.2	-0.539 (inactive)	-0.928 (inactive)	0.53	0.659	2.7	0.582	0.0168	-0.608	-1.3	0.571 (inactive)	0.416	0.755	-1.01 (inactive)
C=C[C@H](C)[C@H](O)c1ccc(OCCO)cc1	1.05 (inactive)	-0.553	1.09 (inactive)	0.521 (inactive)	1.62 (inactive)	0.402 (inactive)	0.156	0.218 (inactive)	-0.187 (inactive)	-0.112	-0.001	0.557	-0.548	1.17	-0.484	0.221	-0.721 (inactive)	-0.238	-0.339	-0.276 (inactive)
COc1ccc([Si](C)(C)[C@@H]2[C@@H](CC(=O)N3Cc4ccccc4C[C@H]3CO)O[C@]3(C(=O)N(Cc4cccc(N5C(=O)COc6ccccc65)c4)c4ccccc43)[C@H]2C)cc1	2.59 (inactive)	-0.286	4.94 (inactive)	1.18 (inactive)	-0.0434 (inactive)	0.208 (inactive)	4.59	-0.387 (inactive)	0.518 (inactive)	0.827	0.196	1.34	0.553	-0.296	-1.47	0.411	1.52 (inactive)	-1.17	-0.974	-0.751 (inactive)
Cc1ccc(S(=O)(=O)N2CC(C(=O)O)=CCC2c2ccccc2)cc1 (stereo not given)	-1.24 (inactive)	0.0717	1.17 (inactive)	1.1 (inactive)	1.13 (inactive)	0.879 (inactive)	-0.55	-0.363 (inactive)	-1.02 (inactive)	-1.02	-0.901	0.324	-0.772	-0.249	-1.19	-0.644	-2.04 (inactive)	-0.25	1.53	-0.717 (inactive)
COCCOC(=O)N1C(=O)[C@@]2(c3cc(C#Cc4ccc(OC)cc4)ccc31)[C@H](C(N)=O)[C@H]1C(=O)O[C@H](c3ccccc3)[C@H](c3ccccc3)N1[C@@H]2c1ccc(O)cc1	1.52 (inactive)	0.649	0.429 (inactive)	-0.359 (inactive)	-0.939 (inactive)	-1.13 (inactive)	2.93	-0.0615 (inactive)	0.893 (inactive)	0.128	0.363	0.632	-0.905	0.152	-2.22	-0.933	0.454 (inactive)	-0.677	-0.317	0.179 (inactive)
CC(C)C(CO)N1C(=O)[C@@H]2[C@H]3C(=O)OCC=C[C@H]3OC23C=CCN(c2ccc4ccccc4c2)C(=O)[C@@H]13 (stereo not given in full)	-0.165 (inactive)	-0.147	0.244 (inactive)	0.884 (inactive)	0.686 (inactive)	0.6 (inactive)	-0.575	0.902 (inactive)	0.357 (inactive)	1.74	-0.339	0.126	0.21	0.88	-1.02	-0.124	0.106 (inactive)	-0.651	1.1	0.156 (inactive)
CC(C)(C)OC(=O)CC[C@@]1(C(N)=O)N=C(c2ccc(OCCCO)cc2)O[C@@H]1c1ccccc1N=[N+]=[N-]	1.3 (inactive)	0.224	30.8 (active)	31.3 (active)	2.05 (inactive)	2.73 (inactive)	-0.207	1.57 (inactive)	-0.154 (inactive)	-1.44	1.37	0.337	2.25	1.46	0.415	0.221	0.951 (inactive)	-0.892	-0.706	-0.763 (inactive)
NC(=O)NCC#Cc1ccc2c(c1)[C@]1(C(=O)N2)[C@H](c2ccccc2OCCO)N2[C@H](c3ccccc3)[C@H](c3ccccc3)OC(=O)[C@H]2[C@@H]1C(=O)N1CCCCCCC1	1.01 (inactive)	2.71	1.71 (inactive)	0.786 (inactive)	1.19 (inactive)	0.443 (inactive)	-0.281	1.87 (inactive)	0.893 (inactive)	0.768	-0.169	0.73	0.231	-0.0358	0.236	-0.978	0.303 (inactive)	-0.498	0.143	0.414 (inactive)
COCCOC(=O)N1C(=O)[C@@]2(c3cc(C#Cc4ccc(OC)cc4)ccc31)[C@H](c1ccc(O)cc1)N1[C@H](c3ccccc3)[C@H](c3ccccc3)OC(=O)[C@H]1[C@@H]2C(=O)N1CCN(c2ncccn2)CC1	0.714 (inactive)	-0.0601	1.45 (inactive)	0.876 (inactive)	-0.969 (inactive)	0.59 (inactive)	-0.63	1.87 (inactive)	-1.34 (inactive)	-0.0267	-0.514	0.546	-0.0225	-0.305	-1.12	-0.445	2.33 (inactive)	-0.525	-0.339	0.484 (inactive)
CC(=O)N1Cc2ccccc2C[C@@]2(N=C(c3ccc(OCCCO)cc3)O[C@H]2c2ccccc2)C1=O	1.6 (inactive)	1.29	24.1 (active)	8.42 (active)	2.76 (inactive)	0.944 (inactive)	2.14	-4.15 (inactive)	0.144 (inactive)	-2.86	-1.09	0.609	-1.31	-2.19	-3.36	1.8	0.234 (inactive)	-1.15	-0.438	-2.8 (inactive)
COC(=O)[C@@]1(Cc2ccc(OC)cc2)[C@H]2c3cc(C(=O)N4CCCC4)n(C[C@H](O)CO)c3C[C@H]2CN1C(=O)c1ccccc1	-0.599 (inactive)	0.132	1.24 (inactive)	-0.478 (inactive)	0.425 (inactive)	0.201 (inactive)	0.245	0.4 (inactive)	0.18 (inactive)	-3.78	-0.892	-0.113	0.255	-1.05	0.197	1.76	0.585 (inactive)	0.933	-1.03	0.336 (inactive)
[N-]=[N+]=NCc1ccccc1C[C@]1(C(=O)NCc2ccccc2)COC(c2ccc(OCCCO)cc2)=N1	0.104 (inactive)	-0.373	28.9 (active)	24.6 (active)	4.42 (inactive)	2.78 (inactive)	-0.153	-2.28 (inactive)	-0.958 (inactive)	-1.81	-2.45	-0.679	-3.8	-3.38	-4.32	0.762	0.768 (inactive)	-0.891	-2.3	-1.42 (inactive)
COc1ccccc1CN1C(=O)c2ccccc2[C@](Cc2ccccc2I)(C(=O)NC2CC2)[C@@H]1c1ccc(CO)cc1	0.203 (inactive)	-0.25	11.4 (active)	1.35 (inactive)	2.38 (inactive)	0.99 (inactive)	-0.154	-0.975 (inactive)	-0.89 (inactive)	-2.08	-0.741	-0.475	-0.468	-0.664	-1.54	1.32	0.424 (inactive)	-1.04	-0.508	-0.264 (inactive)
COc1ccc(C#Cc2ccc3c(c2)[C@]2(C(=O)N3)[C@H](C(=O)N3CCN(c4ncccn4)CC3)[C@H]3C(=O)O[C@H](c4ccccc4)[C@H](c4ccccc4)N3[C@@H]2c2ccc(O)cc2)cc1	-0.475 (inactive)	0.583	1.5 (inactive)	1.59 (inactive)	0.474 (inactive)	0.686 (inactive)	-0.2	1.25 (inactive)	-0.171 (inactive)	-0.146	-0.125	0.583	0.804	-0.156	-0.404	-1.11	1.08 (inactive)	-0.899	-0.427	-0.164 (inactive)
C=C[C@@H](C)[C@@H](OC(=O)Nc1ccc(OC)cc1)c1ccc(O)c2ccccc12	0.0598 (inactive)	-0.0222	2.46 (inactive)	0.661 (inactive)	0.0162 (inactive)	0.354 (inactive)	0.382	-5.9 (inactive)	-1.81 (inactive)	-0.437	-1.24	-0.336	-1.63	-2.72	-4.29	-3.19	-0.425 (inactive)	-1.13	-1.23	-0.527 (inactive)
